Measurements from PubChem BioAssay (NCI).
Compounds without any hit were thinned out: in the full panel of roughly 79,000, 15% have a hit. The source made the active and inactive calls. Rule as the data show it: active = growth inhibition above about 70%; inactive = the rest.

What was measured:
[1] = NCI Yeast Anticancer Drug Screen. Data for the rad52 strain (AID 147);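 also: 0% = growth of vehicle-treated control cultures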; settings: S. cerevisiae rad52 mutant growth inhibition, active compounds read high
Method in brief: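 Growth of repair-deficient yeast cells was compared between compound-treated and vehicle-treated cultures to give percent inhibition.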

[2] = NCI Yeast Anticancer Drug Screen. Data for the wt1 strain (AID 149);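 also: 0% = growth of vehicle-treated wt1 cultures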; settings: S. cerevisiae wt1 strain (SPY 50644) growth inhibition, active compounds read high
Method in brief: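 Vehicle-normalised growth inhibition; strain wt1; compound exposure.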

[3] = NCI Yeast Anticancer Drug Screen. Data for the rad50EPP+ strain (AID 151);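 also: 0% = growth of vehicle-treated control cultures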; settings: S. cerevisiae rad50 mutant strain, active compounds read high
Method in brief: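 Measured: growth inhibition of rad50EPP+ yeast. Reference: vehicle-treated controls. Screen uses strains with defined genetic alterations in DNA damage repair or cell cycle control.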

[4] = NCI Yeast Anticancer Drug Screen. Data for the mgt1 strain (AID 153); settings: S. cerevisiae mgt1 mutant growth inhibition, active compounds read high
Method in brief: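 Compounds were applied to mgt1 mutant yeast, and growth was then compared against vehicle-treated control cultures to give percent inhibition.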

[5] = NCI Yeast Anticancer Drug Screen. Data for the rad50 strain (AID 155);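 also: 0% = growth of vehicle-only cultures of the same strain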; settings: S. cerevisiae rad50 strain growth inhibition, active compounds read high
Method in brief: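 A DNA repair-deficient yeast mutant serves as the test organism; compound-induced growth inhibition is calculated against vehicle-treated cells.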

[6] = NCI Yeast Anticancer Drug Screen. Data for the mec2-1 strain (AID 157); settings: S. cerevisiae mec2-1 strain, active compounds read high
Method in brief: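 Compounds were applied to mec2-1 yeast cells. Their growth was then compared with that of vehicle-treated cultures to give growth inhibition.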

[7] = NCI Yeast Anticancer Drug Screen. Data for the rad14 strain (AID 159);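 also: 0% = growth of vehicle-treated control cultures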; settings: S. cerevisiae rad14 strain growth inhibition, active compounds read high
Method in brief: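 Vehicle-treated cultures served as the baseline for growth inhibition of a DNA repair-mutant yeast strain exposed to each compound.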

[8] = NCI Yeast Anticancer Drug Screen. Data for the sgs1 mgt1 strain (AID 161);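 also: 0% = growth of cultures given vehicle only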; settings: S. cerevisiae sgs1 mgt1 strain, active compounds read high
Method in brief: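 Compounds are added to genetically altered yeast, and growth is compared with cultures given vehicle alone to give percent inhibition.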

[9] = NCI Yeast Anticancer Drug Screen. Data for the CLN2oe strain (AID 163);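 also: 0% = growth of vehicle-only control cultures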; settings: S. cerevisiae CLN2oe strain, active compounds read high
Method in brief: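 Cells of an engineered yeast line with disturbed cell-cycle regulation are treated with compound. Inhibition of growth is then calculated relative to the vehicle-treated reference.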

[10] = NCI Yeast Anticancer Drug Screen. Data for the cln2 rad14 strain (AID 165);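 also: 0% = growth equal to vehicle treated cultures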; settings: S. cerevisiae cln2 rad14 strain, active compounds read high
Method in brief: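 Strain: cln2 rad14 yeast, altered in cell cycle control and DNA damage repair. Read-out: growth inhibition vs vehicle.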

[11] = NCI Yeast Anticancer Drug Screen. Data for the bub3 strain (AID 167); settings: S. cerevisiae bub3 mutant strain, active compounds read high
Method in brief: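 Inhibition values come from growth of compound-treated mutant yeast normalised to vehicle-treated controls.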

[12] = NCI Yeast Anticancer Drug Screen. Data for the mlh1 strain (AID 171);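 also: 0% = growth of vehicle-treated control cultures of the same strain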; settings: S. cerevisiae mlh1 strain growth inhibition, active compounds read high
Method in brief: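 Test agents were incubated with yeast bearing a defined DNA damage repair or cell cycle control alteration; values are growth inhibition normalised to vehicle-treated cultures.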

[13] = NCI Yeast Anticancer Drug Screen. Data for the sgs1 strain (AID 173);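 also: 0% = growth of vehicle-only control cultures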; settings: S. cerevisiae sgs1 mutant, active compounds read high
Method in brief: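 Strain with an altered DNA repair or cell cycle pathway exposed to compound. Growth then measured. Value = inhibition versus vehicle control.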

[14] = NCI Yeast Anticancer Drug Screen. Data for the mlh1 rad18 strain (AID 175); settings: S. cerevisiae mlh1 rad18 strain growth inhibition, active compounds read high
Method in brief: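 A repair-deficient yeast strain is exposed to test compound, and growth is scored relative to vehicle-treated controls.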

[15] = NCI Yeast Anticancer Drug Screen. Data for the rad18 strain (AID 177); settings: S. cerevisiae rad18 mutant growth inhibition, active compounds read high
Method in brief: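 DNA-repair-defective yeast; compound treatment; growth inhibition scored against vehicle.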

[16] = at 5.0 µM (retest, dose inferred, filed as 0.5)
[17] = at 50.0 µM (retest, dose inferred, filed as 5.0)

Measured: growth inhibition

COc1ccc2c(c1)C(=O)c1ccccc1C2
active: [11]; at 11.0 µM 74% | [11]; at 33.0 µM 82% | [11]; [17] 85% | [11]; at 50.0 µM 75% | [11]; at 100.0 µM 80%
inactive: [1]; at 1.2 µM 3% | [1]; at 3.7 µM 9% | [1]; at 11.0 µM 20% | [1]; at 33.0 µM 35% | [1]; at 100.0 µM 34% | [2]; at 1.2 µM 2% | [2]; at 3.7 µM 1% | [2]; at 11.0 µM 5% | [2]; at 33.0 µM 6% | [2]; at 100.0 µM 4% | [3]; at 1.2 µM 3% | [3]; at 3.7 µM 10% | [3]; at 11.0 µM 24% | [3]; at 33.0 µM 42% | [3]; at 100.0 µM 46% | [4]; at 1.2 µM -4% | [4]; at 3.7 µM 2% | [4]; at 11.0 µM 5% | [4]; at 33.0 µM 7% | [4]; at 100.0 µM 10% | [5]; at 1.2 µM 3% | [5]; at 3.7 µM 18% | [5]; [16] -23% | [5]; at 11.0 µM 31% | [5]; at 33.0 µM 48% | [5]; [17] 30% | [5]; at 50.0 µM 7% | [5]; at 100.0 µM 35% | [6]; at 1.2 µM -1% | [6]; at 3.7 µM 5% | [6]; [16] -4% | [6]; at 11.0 µM -1% | [6]; at 33.0 µM 6% | [6]; [17] 23% | [6]; at 50.0 µM 24.4% | [6]; at 100.0 µM 6% | [7]; at 1.2 µM 1% | [7]; at 3.7 µM 6% | [7]; at 11.0 µM 8% | [7]; at 33.0 µM 6% | [7]; at 100.0 µM 7% | [8]; [16] 19% | [8]; [17] 0% | [8]; at 50.0 µM -5.05% | [9]; at 1.2 µM -3% | [9]; at 3.7 µM -1% | [9]; at 11.0 µM 0% | [9]; at 33.0 µM 9% | [9]; at 100.0 µM 4% | [10]; [16] -18% | [10]; [17] 4% | [10]; at 50.0 µM -19.8% | [11]; at 1.2 µM 42% | [11]; at 3.7 µM 67% | [11]; [16] 65% | [12]; at 1.2 µM 1% | [12]; at 3.7 µM -1% | [12]; at 11.0 µM 4% | [12]; at 33.0 µM 11% | [12]; at 100.0 µM 28% | [13]; at 1.2 µM -3% | [13]; at 3.7 µM -4% | [13]; at 11.0 µM 0% | [13]; at 33.0 µM 0% | [13]; at 100.0 µM 1% | [14]; [16] 2% | [14]; [17] 31% | [14]; at 50.0 µM 15.6% | [15]; at 1.2 µM -2% | [15]; at 3.7 µM -1% | [15]; at 11.0 µM 6% | [15]; at 33.0 µM 7% | [15]; at 100.0 µM -6%
